Structures can show the parent of a compound that is named as a salt. ± gives the standard deviation of the averaged measurements.
Each compound was assayed on E. coli TESEC Alr+ wild-type control (assay: growth (OD600 after 10 h); higher = more growth (less inhibition)). Settings: compound 0.1 mM; raw OD600 reference: median of DMSO wells 0.241, cell-free background 0.041.
Protocol: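 TESEC Mtb Alr E. coli, or the Alr+ wild-type control, in 384-well plates with Prestwick library compounds at 0.1 mM and 1% DMSO, across arabinose induction levels of 1E3 to 1E7 nM. Growth is read as OD600 after 10 h at 37 °C in triplicate biological replicates.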

| SMILES | growth |
| --- | --- |
| O=C1OC(CN2CCOCC2)CN1/N=C/c1ccc([N+](=O)[O-])o1 (configuration not stated) [Furaltadone hydrochloride] | 0.04157 ± 0.00012 |
| CN(C)CCCN1c2ccccc2CCc2ccccc21 [Imipramine hydrochloride] | 0.189 ± 0.019 |
| CCOC(=O)O[C@]1(C(=O)OCCl)CC[C@H]2[C@@H]3CCC4=CC(=O)C=C[C@]4(C)[C@H]3[C@@H](O)C[C@@]21C [Loteprednol etabonate] | 0.135 ± 0.003 |
| CCCNC(C)C(=O)Nc1ccccc1C (configuration not stated) [Prilocaine hydrochloride] | 0.234 ± 0.0054 |
| NS(=O)(=O)c1cc2c(cc1Cl)NCNS2(=O)=O [Hydrochlorothiazide] | 0.245 ± 0.0063 |
| Cc1cc2c(s1)Nc1ccccc1N=C2N1CCN(C)CC1 [Olanzapine] | 0.207 ± 0.0059 |
| Nc1ccc(C(=O)O)c(O)c1 [4-aminosalicylic acid] | 0.247 ± 0.0075 |
| CC(=O)Oc1ccc(C(c2ccc(OC(C)=O)cc2)c2ccccn2)cc1 [Bisacodyl] | 0.202 ± 0.0032 |
| CN(Cc1cnc2nc(N)nc(N)c2n1)c1ccc(C(=O)N[C@@H](CCC(=O)O)C(=O)O)cc1 (racemic) [Amethopterin (R,S)] | 0.213 ± 0.01 |
| CC(C(=O)O)c1ccc(C(=O)c2ccccc2)s1 (configuration not stated) [Tiaprofenic acid] | 0.22 ± 0.012 |
| Nc1c2ccccc2nc2ccccc12 [Aminacrine] | 0.0412 ± 0.0015 |
| CCCC(CCC)C(=O)O [Valproic acid] | 0.241 ± 0.0026 |
| Cc1[nH]cnc1CN1CCc2c(c3ccccc3n2C)C1=O [Alosetron hydrochloride] | 0.197 ± 0.0093 |
| CN(C)c1nc(N(C)C)nc(N(C)C)n1 [Altretamine] | 0.251 ± 0.0091 |
| Cc1nnc(NS(=O)(=O)c2ccc(N)cc2)s1 [Sulfamethizole] | 0.254 ± 0.0053 |
| CCC1=C(C)CN(C(=O)NCCc2ccc(S(=O)(=O)NC(=O)N[C@H]3CC[C@H](C)CC3)cc2)C1=O [Glimepiride] | 0.247 ± 0.0069 |
| CC1CC(OC(=O)c2ccccc2O)CC(C)(C)C1 (configuration not stated) [Homosalate] | 0.248 ± 0.0027 |
| CCCN(CCC)C(=O)C(CCC(=O)O)NC(=O)c1ccccc1 (configuration not stated) [Proglumide] | 0.255 ± 0.0056 |
| NCCc1ccc(O)c(O)c1 [Dopamine hydrochloride] | 0.1987 ± 0.0012 |

| SMILES | growth |
| --- | --- |
| OCCN1CCN(CCCN2c3ccccc3Sc3ccc(Cl)cc32)CC1 [Perphenazine] | 0.0416 ± 0.00046 |
| CCN(CC)CCOC(=O)C1(C2CCCCC2)CCCCC1 [Dicyclomine hydrochloride] | 0.137 ± 0.0054 |
| Cc1cc(-c2ccccc2)nnc1NCCN1CCOCC1 [Minaprine dihydrochloride] | 0.227 ± 0.0047 |
| CCC1(C)CC(=O)NC1=O (configuration not stated) [Ethosuximide] | 0.2481 ± 0.002 |
| COc1nc(C)nc(Cl)c1NC1=NCCN1 [Moxonidine] | 0.241 ± 0.011 |
| COC(=O)Nc1nc2cc(C(=O)c3cccs3)ccc2[nH]1 [Nocodazole] | 0.251 ± 0.0038 |
| CCN(CC)C(=O)/C(C#N)=C/c1cc(O)c(O)c([N+](=O)[O-])c1 [Entacapone] | 0.0523 ± 0.00059 |
| CCN(CC)CCOC(=O)C(c1ccccc1)C1CCCCC1 (configuration not stated) [Drofenine hydrochloride] | 0.149 ± 0.0031 |
| Cc1c(Cl)cccc1Nc1ncccc1C(=O)O [Clonixin Lysinate] | 0.181 ± 0.0096 |
| Cn1cnc2c1c(=O)[nH]c(=O)n2C [Theobromine] | 0.255 ± 0.0061 |
| COc1cc(N)c(Cl)cc1C(=O)NC1CCN(Cc2ccccc2)CC1 [Clebopride maleate] | 0.19 ± 0.002 |
| CCN1CCN(c2cc3c(cc2F)c(=O)c(C(=O)O)cn3C2CC2)CC1 [Enrofloxacin] | 0.04133 ± 0.00021 |
| Nc1ccn([C@H]2CC[C@@H](CO)O2)c(=O)n1 [Zalcitabine] | 0.246 ± 0.0044 |
| COCCOC(=O)C1=C(C)NC(C)=C(C(=O)OC(C)C)C1c1cccc([N+](=O)[O-])c1 (configuration not stated) [Nimodipine] | 0.18 ± 0.017 |
| C[C@H]1O[C@@H](O[C@H]2[C@@H](O)C[C@H](O[C@H]3[C@@H](O)C[C@H](O[C@H]4CC[C@@]5(C)[C@H](CC[C@@H]6[C@@H]5C[C@@H](O)[C@]5(C)[C@@H](C7=CC(=O)OC7)CC[C@]65O)C4)O[C@@H]3C)O[C@@H]2C)C[C@H](O)[C@@H]1O [Digoxin] | 0.232 ± 0.0079 |
| COc1cccc2c1C(=O)c1c(O)c3c(c(O)c1C2=O)C[C@@](O)(C(C)=O)C[C@@H]3O[C@H]1C[C@H](N)[C@H](O)[C@H](C)O1 [Daunorubicin hydrochloride] | 0.0457 ± 0.0022 |
| O=C(CCNNC(=O)c1ccncc1)NCc1ccccc1 [Nialamide] | 0.237 ± 0.0061 |
| CC(=O)S[C@@H]1CC2=CC(=O)CC[C@]2(C)[C@H]2CC[C@@]3(C)[C@@H](CC[C@@]34CCC(=O)O4)[C@H]12 [Spironolactone] | 0.121 ± 0.0068 |
